# PubChem BioAssay (NCATS)
# Calls of active or inactive are those of the source. Calls follow the shape of the dose curve; as a rule, active = well fitted inhibition curve with a large enough effect; inconclusive = small, poorly fitted or top-dose-only effect; inactive = flat fitted curve, though single readings scatter.
# Biological target: Flap endonuclease 1 (Homo sapiens) (UniProt P39748)
# Assay: qHTS Validation Assay for the Inhibitors of Human Flap endonuclease 1 (FEN1) (AID 488816)
# Conditions: FEN1 nuclease activity, fluorogenic DNA substrate; series mostly up to 57.1 µM; activity, negative = inhibition: at the top concentration
# From the text: The major human flap endonuclease FEN1 is an efficient structure-specific enzyme that recognizes and cleaves a 5'-unannealed DNA flap. It belongs to the RAD2 family nucleases, which are involved in DNA metabolism and are highly conserved in prokaryotes and eukaryotes. FEN1 is a key enzyme in DNA replication, repair and maintenance of genomic stability. 5'-flap removal by FEN1 is critical for Okazaki fragment processing during lagging strand DNA synthesis, long-patch base excision repair (LP BER), and regulating or facilitating recombination events. […] Deletion of the yeast FEN1 gene, i.e. rad27, results in an increased frequency of short DNA (3-32 bp) repeats, micro- and mini-satellite formation, trinucleotide repeat expansion, spontaneous recombination events, and a severe growth defect in association with cell cycle arrest in late S/G2 phase. […] Cells from fen1-/- blastocysts show increased apoptotic cell death after ionizing radiation treatment, and chicken cells lacking the fen1 gene are hypersensitive to DNA alkylating agents, e.g. methylmethane sulfonate (MMS) and N-methyl-N'-nitro-N-nitrosoguanidine (MNNG), as well as hydrogen peroxide.
# FEN1 is found to be increased in many human cancers, including lung, brain cancer, gastric cancer, prostate cancer, pancreatic cancer and breast cancer. […] In particular, elevation of FEN1 in hormone refractory human prostate cancer cells correlates with resistant to various anticancer agents including ionizing radiation, doxorubicin, paclitaxel and vinblastine.
# Three uL of reagents (buffer in column 3 and 4 as negative control and 10 nM FEN1 in columns 1, 2, and 5-48) were dispensed into 1,536-well black solid-bottomed plate. Compounds (23 nL) were transferred via Kalypsys pin tool equipped with 1536-pin array (10 nL slotted pins, V&P Scientific, San Diego, CA). The plates were then incubated for 15 min at room temperature, and 1 uL substrate (50 nM final concentration) were added to start the reaction read twice at 0 min read and 15 min on ViewLux reader. Throughout the screen, reagent bottle and all liquid lines were chilled and made light-tight to minimize reagent degradation. All screening operations were performed on a fully integrated robotic system (Kalypsys, San Diego, CA) containing one RX-130 and two RX-90 anthropomorphic robotic arms (Staubli, Duncan, SC). Library plates were screened starting from the lowest and proceeding to the highest concentration, and a "double-dipping" step of the highest concentration was required to access higher concentrations of compounds. Vehicle-only plates, with DMSO being pin-transferred to the entire column 5-48 compound area, were inserted uniformly at the beginning and the end of each library in order to monitor for and record any shifts in the background, which can be affected by reagent dispensers or loss in enzyme activity overtime. Screening data was corrected, normalized, and concentration-effect relationships were derived by using publicly-available curve fitting algorithms developed in-house (http://ncgc.nih.gov/pub/openhts). A four parameter Hill equation was fitted to the concentration-response data by minimizing the residual error between the modeled and observed responses.
# % is scaled to controls: 0 for no effect and ±100 for the full control effect; potency is read from the fitted curve at half-maximal effect.
# Sequence of Flap endonuclease 1 (Homo sapiens) (P39748 whole entry, looked up): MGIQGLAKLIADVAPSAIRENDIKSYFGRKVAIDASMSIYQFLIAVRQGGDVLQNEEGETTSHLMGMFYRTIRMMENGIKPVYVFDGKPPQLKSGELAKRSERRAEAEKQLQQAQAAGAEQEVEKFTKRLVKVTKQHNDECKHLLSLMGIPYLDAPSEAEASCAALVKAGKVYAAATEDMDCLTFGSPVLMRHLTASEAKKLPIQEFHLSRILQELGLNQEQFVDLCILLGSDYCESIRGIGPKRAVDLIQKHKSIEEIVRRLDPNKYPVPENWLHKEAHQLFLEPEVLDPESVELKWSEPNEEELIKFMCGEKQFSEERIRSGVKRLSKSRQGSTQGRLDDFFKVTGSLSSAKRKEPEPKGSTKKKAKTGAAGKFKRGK
SMILES,"activity, negative = inhibition",Potency
CCN(CC)C(=S)SSC(=S)N(CC)CC,-4.53% (inactive),–
O=C1c2c(O)cc(O)cc2OC(c2ccc(O)c(O)c2)C1O (centres undefined),–,2.67 µM (active)
OC(CN1CCN(c2cccc(Cl)c2)CC1)C(c1ccccc1)c1ccccc1 (centres undefined),-4.69% (inactive),–
CC1(C)NC(=O)N(c2ccc([N+](=O)[O-])c(C(F)(F)F)c2)C1=O,-5% (inactive),–
Nc1ccn([C@@H]2O[C@H](CO)[C@@H](O)C2O)c(=O)n1 (some centres undefined),0.262% (inactive),–
C[C@H](Cc1ccc(O)c(O)c1)[C@@H](C)Cc1ccc(O)c(O)c1,–,0.752 µM (active)
O=c1cc(N2CCOCC2)oc2c(-c3ccccc3)cccc12,-21.3% (inactive),–
CC(=O)O[C@H]1C(=O)[C@@]2(C)C([C@H](OC(=O)c3ccccc3)[C@]3(O)C[C@H](OC(=O)[C@H](O)[C@@H](NC(=O)c4ccccc4)c4ccccc4)C(C)=C1C3(C)C)[C@]1(OC(C)=O)CO[C@@H]1C[C@@H]2O (some centres undefined),-6.99% (inactive),–
NCCCCNCCCN,-5.54% (inactive),–
COc1ccc2cc([C@H](C)C(=O)O)ccc2c1,-1.77% (inactive),–
CC1(C)C(=O)N(CCN2CCC(C(=O)c3ccc(F)cc3)CC2)c2ccccc21,-13.9% (inactive),–
O=Nc1c(-c2c(O)[nH]c3cc(Br)ccc23)[nH]c2ccccc12,-14.5% (inactive),–
O=c1c(O)c(-c2ccc(O)cc2O)oc2cc(O)cc(O)c12,–,2.38 µM (active)
CCOC(=O)C(C)Oc1cccc2c(=O)n(CC(=O)Nc3ccc4c(c3)OCCO4)ccc12 (centres undefined),-2.6% (inactive),–
Nc1nc(OCc2ccccc2)c2[nH]cnc2n1,3.53% (inactive),–
COc1cc2c(cc1OC)C1CC(=O)C(CC(C)C)CN1CC2 (centres undefined),-6.56% (inactive),–
Cc1cccc(C#Cc2ccccc2)n1,-8.39% (inactive),–

SMILES,"activity, negative = inhibition",Potency
COc1ccccc1N1CCN(CCN(C(=O)C2CCCCC2)c2ccccn2)CC1,-5.81% (inactive),–
O=C(c1ccccc1)c1ccc2n1CCC2C(=O)O (centres undefined),-1.4% (inactive),–
CNC[C@H](O)c1ccc(O)c(O)c1,–,10.6 µM (active)
O=C(O)c1cccnc1Nc1cccc(C(F)(F)F)c1,-5.21% (inactive),–
O=c1ccc2ccc(O)c(O)c2o1,–,9.47 µM (active)
CN(C)CCCC1(c2ccc(F)cc2)OCc2cc(C#N)ccc21 (centres undefined),-11% (inactive),–
Nc1nc(N)c(N=O)c(OCC2CCCCC2)n1,-1.33% (inactive),–
Oc1ccc(-c2nc(-c3ccc(F)cc3)c(-c3ccncc3)[nH]2)cc1,-8.8% (inactive),–
O=c1c(O)c(-c2cc(O)c(O)c(O)c2)oc2cc(O)cc(O)c12,–,1.5 µM (active)
Cc1c(OCC(F)(F)F)ccnc1CS(=O)c1nc2ccccc2[nH]1 (centres undefined),-6.81% (inactive),–
C[C@@H](N)C1CCC(C(=O)Nc2ccncc2)CC1 (some centres undefined),-1.42% (inactive),–
O=C(CCc1ccc(O)cc1)c1c(O)cc(O)cc1O,-9.52% (inactive),–
O=C1NC(=O)C(c2ccccc2[N+](=O)[O-])=C1Nc1ccc(O)c(Cl)c1,–,18.9 µM (active)
O=C1c2ccccc2-c2n[nH]c3cccc1c23,-17.5% (inactive),–
NNc1nncc2ccccc12,-3.72% (inactive),–
Oc1ccc2ccccc2c1SSc1c(O)ccc2ccccc12,-28.9% (inactive),–
COc1cc2nc(N3CCN(C(=O)C4CCCO4)CC3)nc(N)c2cc1OC (centres undefined),-11.8% (inactive),–
